Screening results (PubChem BioAssay)
In the library only some 1.8% were active in any assay of this set; here they are far more common.
PrPC surface inh: cell surface PrPC inhibition, primary TR-FRET screen. P04156. TR-FRET read-out. inhibition, % at 13.8 µM. 0.43% of 370,000 active; in the data active means inhibition above about 24%
Vc quorum ag: quorum light induction in luxS cqsA deficient V. cholerae; 0.16% of 350,000 active; V. cholerae BH1578 lux reporter, luminescence, 6 h; AID 588436; activation, % at 18.7 µM; in the data active means activation mostly above about 9.7%, no sharp cut-off
Y pestis TopoI: blocks Yersinia pestis topoisomerase I activity | Y. pestis Topo-I cleavage product accumulation, plate reader | activity, % at 10 µM | 0.064% of 360,000 active | AID 504884; in the data active means activity above about 50%, passing the limit was not always enough
MazEF act: activators of E. coli MazEF toxin-antitoxin RNase. FAM/BHQ RNA-DNA oligo cleavage fluorescence, 5 h. activation, % at 20 µM. 0.32% of 350,000 active; in the data active means activation above about 50%
Target sequence (P0AE70 whole entry, looked up): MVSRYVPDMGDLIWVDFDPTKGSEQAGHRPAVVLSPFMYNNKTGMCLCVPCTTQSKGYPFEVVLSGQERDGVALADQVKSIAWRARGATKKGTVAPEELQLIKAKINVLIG
CCHF vOTU inh-1: CCHFV vOTU protease inhibition; Pep-AMC fluorescence; inhibition, % at 11.5 µM; 0.55% of 370,000 active; AID 651958
VHR inh abs: DUSP3 (human) phosphatase inhibition | AID 1654 | inhibition, % at 13.3 µM | recombinant VHR phosphatase, pNPP absorbance | 0.52% of 290,000 active; in the data active means inhibition above about 50%
Target sequence (P51452 whole entry, looked up): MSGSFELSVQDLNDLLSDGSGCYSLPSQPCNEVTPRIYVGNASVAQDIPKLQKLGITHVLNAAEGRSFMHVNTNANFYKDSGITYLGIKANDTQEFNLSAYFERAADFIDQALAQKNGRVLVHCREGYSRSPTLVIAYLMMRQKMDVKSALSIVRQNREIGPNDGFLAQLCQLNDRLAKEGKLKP
CCHF vOTU inh-2: CCHFV vOTU protease inhibition, confirmation | shares compounds with CCHF vOTU inh-1 | Recombinant CCHFV vOTU, Pep-AMC fluorescence | inhibition, % at 11.5 µM | 17% of 1,900 active
Hits are given with their value. Unless noted, no stated cut-off is given here; in the data, active means inhibition above about 30%; inactive means the rest.

How did Cc1cc(C)c2nc(N3C(=O)C(O)=C(C(=O)c4ccco4)C3c3ccc(O)cc3)sc2c1 (centres undefined) do in these assays?
PrPC surface inh: inactive; Vc quorum ag: inactive; Y pestis TopoI: inactive; MazEF act: inactive; CCHF vOTU inh-1: 34; CCHF vOTU inh-2: inactive

Results for COc1cc(NC(=S)Nc2cccc(Cl)c2Cl)c(OC)cc1Cl ?
PrPC surface inh: inactive; Y pestis TopoI: inactive; MazEF act: inactive; CCHF vOTU inh-1: inactive; VHR inh abs: inactive

Results for O=C(CSc1nnc(COc2ccccc2)n1-c1ccc(Cl)cc1)Nc1ccccc1-c1ccccc1 ?
PrPC surface inh: inactive; CCHF vOTU inh-1: inactive

How did CSc1ccc(/C=C(/NC(=O)c2ccco2)C(=O)N2CCOCC2)cc1 do in these assays?
PrPC surface inh: inactive; Vc quorum ag: inactive; Y pestis TopoI: inactive; MazEF act: inactive; CCHF vOTU inh-1: 30; VHR inh abs: inactive; CCHF vOTU inh-2: inactive

Results for O=C1NNC(c2ccccc2)=N/C1=C\c1ccccc1Cl ?
PrPC surface inh: inactive; Vc quorum ag: inactive; Y pestis TopoI: inactive; MazEF act: inactive; CCHF vOTU inh-1: 54; VHR inh abs: inactive; CCHF vOTU inh-2: 43

Results for O=C(Cc1ccc2c(c1)OCO2)NN=Cc1ccc([N+](=O)[O-])o1 ?
PrPC surface inh: inactive; Vc quorum ag: inactive; Y pestis TopoI: inactive; MazEF act: inactive; CCHF vOTU inh-1: 32; CCHF vOTU inh-2: inactive

What do the screens show for `COC(=O)[C@]12C[C@H](CC(=O)NCCc3ccccc3OC)C(=O)N(Cc3ccccc3)C1=C[C@H](C(C)(C)C)O[C@@H]2C`?
PrPC surface inh: inactive; CCHF vOTU inh-1: inactive

Results for O=C(NC1=C(Nc2ccc(F)cc2)C(=O)c2ccccc2C1=O)c1ccc(Cl)cc1 ?
PrPC surface inh: inactive; Vc quorum ag: inactive; Y pestis TopoI: inactive; MazEF act: inactive; CCHF vOTU inh-1: 35; VHR inh abs: inactive; CCHF vOTU inh-2: 58

What do the screens show for `Cc1ccc(N2CCN(/N=C\c3cccnc3)CC2)cc1`?
PrPC surface inh: inactive; CCHF vOTU inh-1: inactive

Results for CN(CC(=O)Nc1ccc(Cl)c(C(F)(F)F)c1)C(=O)CC1Sc2ccccc2NC1=O (centres undefined) ?
PrPC surface inh: inactive; Vc quorum ag: inactive; Y pestis TopoI: inactive; MazEF act: inactive; CCHF vOTU inh-1: 33; VHR inh abs: inactive; CCHF vOTU inh-2: inactive

How did Cc1[nH]n(-c2ccccc2)c(=O)c1C=Nc1cccc(F)c1 do in these assays?
PrPC surface inh: inactive; Vc quorum ag: inactive; Y pestis TopoI: inactive; MazEF act: inactive; CCHF vOTU inh-1: inactive; VHR inh abs: inactive

Results for O=C(CSc1nnc(-c2ccccc2)n1Cc1ccco1)Nc1ccc(Oc2ccccc2)cc1 ?
PrPC surface inh: inactive; CCHF vOTU inh-1: inactive

What do the screens show for `O=c1c2cc3cc(Cl)ccc3nc2ncn1Cc1ccc(Oc2ccccc2)cc1`?
PrPC surface inh: inactive; CCHF vOTU inh-1: inactive

What do the screens show for `CCN1C(=O)[C@H]2[C@H]3[C@H](O)[C@H](O)C/C(=N\O[C@H](C)c4cn([C@H](CO)Cc5ccccc5)nn4)[C@@H]3CC[C@H]2C1=O`?
VHR inh abs: inactive

What do the screens show for `COC(=O)[C@]12C[C@H](CC(=O)N3CCCC3)C(=O)N(CCc3ccc(OC)c(OC)c3)C1=C[C@H](C1CCCC1)O[C@@H]2C`?
PrPC surface inh: inactive; CCHF vOTU inh-1: inactive

How did O=C(COC(=O)c1cc(=O)[nH]c2ccccc12)NCc1ccccc1 do in these assays?
PrPC surface inh: inactive; Vc quorum ag: inactive; Y pestis TopoI: inactive; MazEF act: inactive; CCHF vOTU inh-1: inactive

What do the screens show for `COC(=O)[C@]12C[C@H](CC(=O)N3CCN(C(=O)c4ccco4)CC3)C(=O)N(CCC3=CCCCC3)C1=C[C@H](C1CCCC1)O[C@@H]2C`?
PrPC surface inh: inactive; CCHF vOTU inh-1: inactive

What do the screens show for `COc1ccc(S(=O)(=O)NCC(c2ccco2)N2CCc3ccccc3C2)cc1` (centres undefined)?
PrPC surface inh: inactive; Vc quorum ag: inactive; Y pestis TopoI: inactive; MazEF act: inactive; CCHF vOTU inh-1: 35; CCHF vOTU inh-2: inactive

What do the screens show for `Cc1cccc(NC(=O)N2CCC(N(C)CCC(C)C)CC2)c1`?
PrPC surface inh: inactive; CCHF vOTU inh-1: inactive
